Reference: PubChem BioAssay AID2717 (Broad Institute, 2010)
Out of some 300,000 compounds screened, about 3,200 (1.1%) were called active. Cut-off read from the data, not from the text of the source: active = inhibition above about 75%; inconclusive = no clear call, values can overlap the other calls; inactive = below that; tested in HMLE shEcad cells. Many of the other results were omitted from the sample, so actives are more common in it than they were.

assay: growth suppression of cancer stem-like cells – cell-based, luminescence, primary screen (AID 2717); conditions: cancer stem cell-like cells viability, at 7.5 µM, hits give high values

| SMILES | inhibition |
| --- | --- |
| COc1cccc(CNC(C)C(=O)Nc2ccc(S(=O)(=O)N3CCCC3)cc2)c1 (stereo not given) | 10.7% (inactive) |
| Cc1cc(C)cc(OCC(=O)OCC(=O)NC2CCCC2)c1 | 7.95% (inactive) |
| O=C(COC(=O)c1ccc(F)cc1)NCC1COc2ccccc2O1 (stereo not given) | -14.2% (inactive) |
| COc1ccc(C(=O)N2CCN(c3ccc(C(C)=O)cc3F)CC2)cc1S(=O)(=O)NC1CC1 | 1.55% (inactive) |
| CCOC(=O)[C@@H]1[C@H]2COc3ccc(Br)cc3[C@H]2N2C(=O)N(c3ccc(C)cc3)C(=O)[C@@]12C | -5.83% (inactive) |
| Cc1ccc(NC(=O)C2CC2)cc1S(=O)(=O)N1CCOCC1 | -16% (inactive) |
| CC[C@]1(O)C[C@@H]2CN(CCc3c([nH]c4ccccc34)[C@@](C(=O)OC)(c3cc4c(cc3OC)N(C)[C@H]3[C@@](O)(C(=O)OC)[C@H](OC(C)=O)[C@]5(CC)C=CCN6CC[C@]43[C@@H]65)C2)C1 | 80.5% (active) |
| Oc1ccccc1CN1CCN(C(c2ccccc2)c2ccccc2)CC1 | 28.7% (inactive) |
| O=C(CC(O)(C(F)(F)F)C(F)(F)F)Nc1ccc(Cl)c(Cl)c1 | 98.6% (active) |
| O=C(COC(=O)c1ccc([N+](=O)[O-])o1)NC12CC3CC(CC(C3)C1)C2 | -15.4% (inactive) |
| CCC(CO)Oc1cc(NC(=O)c2cccc3ccccc23)c2ncn(C(C)C)c2c1 (stereo not given) | 4.9% (inactive) |
| CC(NC(=O)COC(=O)CCC(=O)c1ccc(Cl)cc1)c1ccccc1 (stereo not given) | -16.5% (inactive) |
| O=C(CN1C(=O)NC2(CCCCCCC2)C1=O)NCc1ccc(F)cc1 | -11.3% (inactive) |
| CC[C@H]1CN2CCc3cc(OC)c(OC)cc3[C@@H]2C[C@@H]1C[C@H]1NCCc2cc(OC)c(OC)cc21 | 76.3% (active) |
| CC(=O)Nc1ccc(/C=C/C(=O)c2ccccc2)cc1 | 2.62% (inactive) |
| O=C(NC1C2CC3CC(C2)CC1C3)c1ccc(N2CCNCC2)c([N+](=O)[O-])c1 (stereo not given) | 52.3% (inactive) |
| CN1C(=O)/C(=C/c2ccc(C(=O)NC3CCCC3)cc2)Oc2ccccc21 | 2.95% (inactive) |
| COc1ccccc1NC(=O)/C=C/C(=O)O | 0.627% (inactive) |
| CCOC(=O)[C@H]1[C@H]2COc3ccc(Cl)cc3[C@@H]2N2C(=O)c3cc(C)ccc3NC(=O)[C@@]12C | -10.6% (inactive) |
| COc1ccc(-c2csc(-c3cccs3)n2)cc1OC | 11.3% (inactive) |
| COc1cc(NC(=O)COC(=O)c2ccc([N+](=O)[O-])s2)cc(OC)c1OC | -12.6% (inactive) |
| C=CCC[C@H](Cc1ccc(F)cc1)C(=O)OC[C@H](C)NC(=O)[C@H](CC=C)CC(=O)N(CCO)Cc1ccccc1 | -9.39% (inactive) |
| O=C(Nc1cc(N2CCOCC2)ncn1)NC1(C(F)(F)F)Oc2ccc(Cl)cc2O1 (stereo not given) | 88.5% (active) |

| SMILES | inhibition |
| --- | --- |
| CCOC(=O)CCCCCC(=O)Nc1ccc2c(c1)CC(=O)N([C@@H](C)CO)C[C@H](C)[C@@H](CN(C)Cc1ccccc1)O2 | -7.75% (inactive) |
| CCc1ccc(-c2nn(-c3ccccc3)cc2CSC(=N)N)cc1 | 118% (active) |
| O=C(Cn1cnc2ccccc2c1=O)NNC(=O)c1ccccc1F | -14% (inactive) |
| CC1(C)C=Cc2c(ccc3c2OC[C@@H](c2ccc(O)cc2O)C3)O1 | 90% (active) |
| COc1cc(OC)c(C(=O)NNC(=O)c2ccccc2-n2cccc2)cc1OC | 17.7% (inactive) |
| CC(=O)Nc1ccc(NC(=O)COc2ncnc3ccccc23)cc1 | -6.11% (inactive) |
| CCCN(CC1CC1)C(=O)COC(=O)c1ccc(C)cc1O | -16% (inactive) |
| O=C(Oc1ccc(Br)cc1)c1cccnc1 | 4.5% (inactive) |
| CC(C)CN(Cc1c(O)ccc2c(=O)c(-c3ccccc3)coc12)CC(C)C | -0.974% (inactive) |
| Cc1ccc(S(=O)(=O)N2CCN(C(=O)CN3C(=O)NC(C)(c4ccc(Cl)cc4)C3=O)CC2)c(C)c1 (stereo not given) | 3.13% (inactive) |
| CCCCC(=O)Nc1nc(C)c(-c2csc(Nc3ccc(Cl)cc3)n2)s1 | 63.1% (inactive) |
| CCN(CC)S(=O)(=O)c1ccc(N2CCOCC2)c(NC(=O)C(C)Oc2ccc(F)cc2)c1 (stereo not given) | -11.2% (inactive) |
| COc1cc2cc(C(=O)N/N=C/c3cccc(OC)c3OC)[nH]c2cc1OC | 8.69% (inactive) |
| CC1(C)C2CC[C@]3(C)C(CC=C4[C@@H]5C[C@@](C)(CO)CC[C@]5(C(=O)O)CC[C@]43C)[C@@]2(C)CC[C@@H]1O (stereo not given in full) | -8.25% (inactive) |
| COC(=O)c1ccc(/C=C/c2c(-c3ccc(OC)cc3)sc3ccccc23)cc1 | 120% (active) |
| COC(=O)c1ccccc1Sc1c(/C=N/OCc2ccc(Cl)cc2)c(C(F)(F)F)nn1C | 17.8% (inactive) |
| O=C(CN1C(=O)NC2(CCCC2)C1=O)Nc1cc(C(F)(F)F)ccc1N1CCOCC1 | -16.7% (inactive) |
| Clc1cccc(N=C2NN=C(c3ccc4c(c3)OCCO4)CS2)c1 | 17.2% (inactive) |
| CCCCCCc1cc2cc(-c3nnc(-c4ccccc4)o3)c(=O)oc2cc1O | 118% (active) |
| Cc1cccc(NC(=O)c2nc[nH]c2C(=O)NCC(=O)OCc2ccccc2)c1 | -0.27% (inactive) |
| Oc1ccc(Br)cc1/C=N/Nc1ccccn1 | 101% (active) |
| COc1cc(/C=C(\C#N)c2nc3ccccc3[nH]2)ccc1O | 33.3% (inactive) |
| Cc1cc(C)c[n+](-c2nc3ccccc3nc2[N-]S(=O)(=O)c2cccs2)c1 | -12.3% (inactive) |

| SMILES | inhibition |
| --- | --- |
| CC(C)(C)C(=O)NC(NC(=S)Nc1ccc(S(N)(=O)=O)cc1)C(Cl)(Cl)Cl (stereo not given) | -4.65% (inactive) |
| CCN(CC)C(=O)c1nc[nH]c1C(=O)N(C)Cc1ccccc1 | -14.8% (inactive) |
| C=C(C)COc1ccc(-c2n[nH]c(C)c2-c2ccccc2OC)c(O)c1 | 102% (active) |
| COc1ccc(-c2nc3cnccn3c2NC2CCCCC2)cc1-c1cccc(Cl)c1 | 105% (active) |
| Cc1c(NC(=O)C(C)OC(=O)c2ccccc2O)c(=O)n(-c2ccccc2)n1C (stereo not given) | -18.3% (inactive) |
| CC(=O)c1cccc(OCC(=O)OCC(=O)Nc2cc(S(=O)(=O)N3CCCCC3)ccc2C)c1 | 2.55% (inactive) |
| COc1ccc(C=Nc2cccc3ncccc23)cc1 | -1.64% (inactive) |
| CCOC(=O)c1c(-c2ccccc2)oc2cc(Br)c(O)cc12 | 47.8% (inactive) |
| COc1ccc(-n2nnnc2-c2nc3ccccc3s2)cc1 | 10.3% (inactive) |
| c1cncc(-c2nnc3n2C2(CCCCC2)Cc2ccccc2-3)c1 | 2.64% (inactive) |
| COc1ccccc1-c1sc2ccccc2c1C#CC1(O)CCCCC1 | 105% (active) |
| O=C1N[C@H](Cc2c[nH]c3ccccc23)COC(=O)[C@H](Cc2ccc(F)cc2)C/C=C\C[C@H]1CC(=O)N(CCO)Cc1ccccc1 | 36.2% (inactive) |
| O=C(COCc1cc(-c2ccc3c(c2)OCO3)on1)N1CCN(c2cccc(Cl)c2)CC1 | 36.2% (inactive) |
| CCSc1ncc(Cl)c(C(=O)Nc2cc(C)ccc2C)n1 | -7.15% (inactive) |
| COc1ccc(-c2csc3nc(-c4ccccc4F)oc(=O)c23)cc1OC | 98.7% (active) |
| CN(C(=O)c1cccc(NC(=O)Cc2ccc([N+](=O)[O-])cc2)c1)C1CCC1 | 1.28% (inactive) |
| CC(=O)Nc1ccc(N2C(=O)C3C4C=CC(CC4)C3C2=O)cc1 (stereo not given) | 5.09% (inactive) |
| CC1CCCCC12NC(=O)N(CC(=O)OCc1c(F)cccc1Cl)C2=O (stereo not given) | -8.77% (inactive) |
| Cc1ccsc1C(=O)OCC(=O)NCCc1ccccc1 | 12.1% (inactive) |
| CC1(c2ccccc2)NC(=O)N(CC(=O)N2CC(=O)Nc3ccccc32)C1=O (stereo not given) | -24.5% (inactive) |
| O=C(c1ccc(S(=O)(=O)NCc2ccco2)cc1)N1CCN(c2ccccc2)CC1 | -16.3% (inactive) |
| O=C(COc1ccc(Br)cc1F)NCC1(N2CCCCC2)CCCCC1 | 1.3% (inactive) |
| Cc1ccccc1SCC(=O)OCC(=O)N1CC(=O)Nc2ccccc21 | -8.14% (inactive) |

| SMILES | inhibition |
| --- | --- |
| C=CC[C@H](CC(=O)OC(C)(C)C)C(=O)OC[C@H]1CCCN1C(=O)[C@H](CC=C)CC(=O)N(CCO)Cc1ccccc1 | 4.1% (inactive) |
| CCn1c(C)c(C)c2cc(C(=O)N3CCN(c4cccc(C)c4C)CC3)ccc21 | 120% (active) |
| Cc1cc(C)nc(S/C=C/C(=O)c2ccccc2)n1 | 49.1% (inactive) |
| O=C(O)CSc1c2c(nc3cc(C(=O)Nc4cccc(C(F)(F)F)c4)ccc13)CCCC2 | 14.3% (inactive) |
| Cc1[nH]n(-c2ccccc2)c(=O)c1/C=N/NC(=O)c1ccoc1C | 35.2% (inactive) |
| NC(=O)CC(NC(=O)Cc1ccc(Br)cc1)c1ccc(NC2CC3CCC2C3)c([N+](=O)[O-])c1 (stereo not given) | 85% (active) |
| Cc1sc2ncnc(N3CCC(C(=O)Nc4ccc(F)cc4Cl)CC3)c2c1C | 4.03% (inactive) |
| O=[N+]([O-])c1c(NCCO)cc(Sc2nc3ccccc3s2)c2nonc12 | 78.7% (active) |
| COCCN(C(=O)c1ccco1)c1nnc(-c2ccc(OC)cc2)s1 | -23% (inactive) |
| O=C1CC2(CCCC2)C(=O)N1CN1CCN(S(=O)(=O)c2ccc(F)cc2F)CC1 | -4.63% (inactive) |
| O=C1COc2ccc(C(=O)COC(=O)c3ccccc3Cl)cc2N1 | -17.8% (inactive) |
| COc1ccc(NC(=O)/C(Cl)=C(/Cl)S(=O)Cc2ccc(C)cc2)cn1 (stereo not given) | 112% (active) |
| Cc1ccccc1-c1cc(C(=O)NCc2cccs2)n(CC2CC(c3cccnc3)=NO2)n1 (stereo not given) | 10.1% (inactive) |
| O=C(OCC(=O)c1cccs1)C1=COCCO1 | -0.0949% (inactive) |
| O=C(CSc1ccc(-c2ccc(Br)cc2)nn1)NCC1CCCO1 (stereo not given) | 1.96% (inactive) |
| O=C(CNC(=O)c1n[nH]c2ccccc12)Nc1cc(Cl)ccc1Cl | 5.44% (inactive) |
| N#Cc1ccc(CN2CCN(CC(=O)Nc3ccccc3C(=O)NC3CC3)CC2)cc1 | -9.82% (inactive) |
| C[C@H](CO)N1C[C@H](C)[C@@H](CN(C)S(=O)(=O)c2ccc(F)cc2)Oc2ccc(NC(=O)CCC(F)(F)F)cc2C1=O | 4.59% (inactive) |
| CCOC(=O)c1cnc(-n2nc(C)cc2C)nc1Nc1cccc(C(C)=O)c1 | -9.8% (inactive) |
| O=C(CC1NCCNC1=O)Nc1ccc(Oc2ccccc2)cc1 (stereo not given) | 52.9% (inactive) |
| Cc1ccc(NS(=O)(=O)c2ccc(C(C)C)cc2)cc1S(=O)(=O)N1CCOCC1 | -16.7% (inactive) |
